# Data published in the supplement of paper PMC11219838.
# A number with no mark means an inactive call.
# Test system: Caenorhabditis elegans L1 (N2)
# Assay: survival and reproduction score of C. elegans L1 (0: 0-10 living worms, 1: 11-20, 2: 21-50, 3: >50, 4: overgrown) (score 0-4); higher = more worms, less nematicidal, active = 1 or less; extreme values may be limits of the assay
# Details: 60 µM; 6 days; temperature: 20 °C
# Protocol: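 DODA library (846 commercial 1,3,4- and 1,2,4-oxadiazole compounds plus commercial nematicide controls) screened at a single dose of 60 µM (0.6% DMSO) in 96-well plates, two biological replicates. Read-outs: C. elegans N2 L1 survival/reproduction score at day 6, 20 °C (0: 0-10 worms, 1: 11-20, 2: 21-50, 3: >50, 4: overgrown/starved). C. elegans daf-2 dauer, D. dipsaci and M. hapla J2 mobility at day 5, 20 °C, and P. penetrans mobility at day 5, 20 °C, each relative to DMSO controls. M. hapla egg hatching at day 12, 25 °C, relative to the mean of 8 DMSO wells on the same plate.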
row,Structure (SMILES),survival and reproduction score
1,O=C(Nc1ccccc1-c1nc(-c2cccnc2)no1)c1ccc(Cl)cc1,4
2,FC(F)(F)c1cccc(-c2noc(-c3cccs3)n2)c1,0 (active)
3,Cc1ccc(-c2nc(-c3cccnc3)no2)cc1Cl,0 (active)
4,CC(Oc1ccccc1)c1nc(-c2cccnc2)no1 (stereo not given),4
5,COc1ccccc1OCc1nc(-c2ccc(Cl)cc2)no1,4
6,CCCCC(=O)Nc1ccccc1-c1nc(-c2ccccn2)no1,4
7,Cc1cc(C)c(C)c(OCc2nc(-c3ccccc3)no2)c1,4
8,Fc1ccc(-c2noc(-c3ccc(Cl)cc3)n2)cc1,1 (active)
9,Clc1ccc(OCc2nc(-c3ccccc3)no2)cc1,4
10,Cc1cccc(-c2noc(COc3cc(C)ccc3C)n2)c1,2
11,Cc1ccc(-c2nc(-c3ccccc3Br)no2)cc1,4
12,O=C(CSc1nnc(-c2ccncc2)o1)Nc1cc(C(F)(F)F)ccc1Cl,4
13,Clc1ccc(SCc2nc(-c3ccccn3)no2)cc1,0.5 (active)
14,O=C(CSc1nnc(-c2ccccc2Cl)o1)Nc1ccc(F)cc1,4
15,CCc1cccc(C)c1NC(=O)CSc1nnc(-c2ccccc2)o1,4
16,Cc1cc(NC(=O)CSc2nnc(-c3ccccc3Cl)o2)no1,4
17,Cc1ccc(-c2nnc(SCC(=O)Nc3cc(C)c(C)cc3Br)o2)cc1,4
18,Cc1cc(Cl)ccc1OCc1nc(-c2ccc(F)cc2)no1,4
19,Cc1ccc(-c2noc(COc3cccc(C)c3)n2)cc1,4
20,COc1ccc(-c2noc(-c3ccccc3C(=O)Nc3cccc(C)c3C)n2)cc1,4

row,Structure (SMILES),survival and reproduction score
1,Cc1ccccc1-c1noc(COc2ccc(Cl)cc2Cl)n1,4
2,CC(C)CCC(=O)Nc1ccccc1-c1nc(-c2ccccn2)no1,2
3,COc1cccc(-c2noc(-c3cc(C)ccc3C)n2)c1,4
4,Cc1cccc(-c2noc(COc3ccc(Cl)cc3C)n2)c1,4
5,CCC(=O)Nc1ccccc1-c1nc(-c2ccccn2)no1,4
6,COc1ccc(CC(=O)Nc2ccc(-c3noc(-c4ccccc4Br)n3)cc2)cc1,4
7,Cc1ccc(C)c(-c2nc(-c3cccnc3)no2)c1,0 (active)
8,CCn1c(SCc2nc(-c3cccs3)no2)nnc1-c1ccco1,2
9,O=C(CSc1nnc(-c2cccc3ccccc23)o1)Nc1cccc(F)c1,4
10,CC(C)(C)c1ccc(-c2nnc(SCC(=O)c3ccc(F)cc3)o2)cc1,4
11,Cc1ccccc1OCc1nc(-c2ccc(F)cc2)no1,4
12,COc1nc2ccc(C)cc2cc1-c1noc(-c2cccnc2)n1,4
13,Clc1ccc(OCc2nc(-c3ccccn3)no2)c(Br)c1,4
14,CCOC(=O)c1sc(NC(=O)CSc2nnc(-c3ccc(Cl)cc3)o2)c(C#N)c1C,4
15,Clc1ccccc1CSc1nnc(-c2ccncc2)o1,4
16,Cc1ccc(NC(=O)CSc2nnc(-c3ccncc3)o2)cc1Cl,4
17,Cc1ccc(-c2nnc(SCC(=O)Nc3ccc(F)cc3)o2)cc1,4
18,O=C(CSc1nnc(-c2ccccc2)o1)Nc1ccc(F)cc1F,4
19,COc1cccc(-c2noc(CSc3ccccc3)n2)c1,4
20,COc1ccc(-c2nnc(SCC(=O)Nc3ccc(C(C)C)cc3)o2)cc1,4
